Results as given in PubChem BioAssay AID2550 (Johns Hopkins Ion Channel Center, 2010).
In all, about 310,000 compounds went through this assay and about 380 (0.12%) were called active. The sample holds actives, similar compounds and a random draw of the others, so the mix is not that of the screen.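 Rule for the calls: active = B-score of the integrated fluorescence ratio above library mean plus 3 SD, and starting fluorescence ratio within library mean plus 5 SD; inactive = the rest.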

What follows are compounds tested against Short transient receptor potential channel 6 (Mus musculus) (UniProt Q61143) (assay: small molecules opening TRPC6 cation channel – cell-based, HEK293, membrane potential dye, primary screen (AID 2550;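 note: higher score means more depolarization so channel activation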)). Details: HEK293-TRPC6 membrane potential dye fluorescence, at 10 µM; active compounds read high.
Sequence of Short transient receptor potential channel 6 (Mus musculus) (Q61143 whole entry, looked up): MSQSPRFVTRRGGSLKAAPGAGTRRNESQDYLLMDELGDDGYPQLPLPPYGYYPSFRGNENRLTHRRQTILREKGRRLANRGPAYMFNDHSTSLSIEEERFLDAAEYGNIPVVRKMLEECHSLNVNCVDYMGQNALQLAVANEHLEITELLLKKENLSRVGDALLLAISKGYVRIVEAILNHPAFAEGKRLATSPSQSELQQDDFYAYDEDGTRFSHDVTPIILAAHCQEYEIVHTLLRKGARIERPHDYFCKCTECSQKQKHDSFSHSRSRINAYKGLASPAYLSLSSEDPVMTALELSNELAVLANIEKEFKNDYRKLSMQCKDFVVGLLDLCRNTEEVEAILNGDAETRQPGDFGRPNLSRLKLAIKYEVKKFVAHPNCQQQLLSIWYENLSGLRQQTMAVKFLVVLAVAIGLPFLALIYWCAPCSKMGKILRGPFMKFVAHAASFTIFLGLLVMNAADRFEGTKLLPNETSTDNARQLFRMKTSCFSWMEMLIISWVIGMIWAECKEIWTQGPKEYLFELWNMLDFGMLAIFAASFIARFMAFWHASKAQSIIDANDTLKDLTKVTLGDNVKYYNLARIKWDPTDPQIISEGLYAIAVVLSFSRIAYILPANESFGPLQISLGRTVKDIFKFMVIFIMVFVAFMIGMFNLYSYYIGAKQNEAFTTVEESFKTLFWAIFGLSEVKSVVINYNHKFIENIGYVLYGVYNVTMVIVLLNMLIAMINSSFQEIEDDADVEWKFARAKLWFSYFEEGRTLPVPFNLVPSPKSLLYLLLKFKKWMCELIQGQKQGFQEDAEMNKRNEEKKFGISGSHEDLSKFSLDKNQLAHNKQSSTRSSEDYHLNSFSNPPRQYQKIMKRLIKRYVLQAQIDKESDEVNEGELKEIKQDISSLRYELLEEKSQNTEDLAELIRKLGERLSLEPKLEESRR

SMILES | B-score
CCc1ccc2oc(=O)cc(CN3CCCCC3C)c2c1 (stereo not given) | inactive
O=C(CSc1nnc(Cn2cnc3ccccc32)o1)c1ccccc1 | inactive
O=C1C2C3C=CC(C4CC34)C2C(=O)N1/N=C/c1ccc(-c2ccccc2[N+](=O)[O-])o1 (stereo not given) | inactive
CCCCn1c(O)c(N=NC(=O)Cn2c(C(F)(F)F)nc3ccccc32)c2ccccc21 | inactive
C[C@]1(C(=O)NCCc2c[nH]c3ccccc23)C=C[C@@H](Cc2ccccc2)N1C(=O)c1ccccc1 | inactive
CCn1cc(/C=C(\NC(=O)c2cc(OC)c(OC)c(OC)c2)C(=O)N2CCN(C)CC2)c2ccccc21 | inactive
Cc1c(S(=O)(=O)NC(C)c2ccccc2)c(=O)n(C)c(=O)n1C (stereo not given) | inactive
O=S(=O)(c1cccc(Cn2nnc(-c3ccc(F)cc3)n2)c1)N1CCOCC1 | inactive
CCn1cc(C(=O)NCCO)c(=O)c2cc(F)c(N3CCN(C)CC3)cc21 | inactive
Cc1ccc(S(=O)(=O)c2nnn3c2nc(N2CCN(c4ccccn4)CC2)c2ccccc23)cc1 | inactive
CNc1nc(Nc2ccc(C)c(Cl)c2)nc(N)c1[N+](=O)[O-] | inactive
COc1ccccc1N1CCN(C(=O)c2ccc(NC3=NC4CS(=O)(=O)CC4S3)cc2)CC1 (stereo not given) | inactive
CCc1ccc(/C=N/NC(=O)c2nnn(-c3nonc3N)c2CN2CCc3ccccc32)cc1 | inactive
CCOc1cc(-c2conc2N)cc(OCC)c1OCC | inactive
CN(C)c1ccc(/C=C2\NC(=S)N(Cc3ccccc3)C2=O)cc1 | 22.1 (active)
CC(O)c1ccc(OCCN(C)c2ccccn2)cc1 (stereo not given) | inactive
CCOC(=O)c1nc(-c2ccc3c(c2)OCO3)[nH]c1C | inactive
CC(=O)c1ccc(NC(=O)C(C)NCc2ccc(Cl)cc2)cc1 (stereo not given) | inactive
COc1ccc(S(=O)(=O)n2nc(C)c(S(=O)(=O)N3CCOCC3)c2C)cc1 | inactive
CC(C)(C)NC(=O)C(=O)NCc1ccncc1 | inactive
COC(=O)[C@@H]1CC(O)CN1C(=O)C12CC3CC(CC(C3)C1)C2 (stereo not given in full) | inactive
COc1ccc(CNC(=O)COC(=O)/C=C/c2ccc(S(=O)(=O)N3CCOCC3)cc2)cc1 | inactive
CCC(c1nnc(SCC(=O)NNC(=O)c2ccccc2)n1Cc1ccccc1)N(C)C (stereo not given) | inactive
COc1ccccc1CN1CCN(C(c2ccccc2)c2ccccc2)CC1 | inactive

SMILES | B-score
O=S(=O)(c1cccc2nonc12)N1CCN(c2cccc(Cl)c2)CC1 | inactive
COc1ccc2oc(C(=O)NCC(Cc3ccccc3)N(C)C)c(C)c2c1 (stereo not given) | inactive
COc1ccc(CC(NC(C)=O)C(=O)NC2CCN(C(=O)C3CC3)CC2)cc1OC (stereo not given) | inactive
Cc1cc(/C=N/n2cnnc2)c(C)n1-c1ccc2ncccc2c1 | inactive
CCN1C(=NCCc2cccnc2)N[C@@H](c2ccccc2)[C@H](C(=O)OC)[C@H]1C | inactive
CCn1cc(C(=O)N2CC=C(c3ccccc3)CC2)c(=O)c2ccc(C)nc21 | inactive
O=c1c2ccccc2cnn1Cc1n[nH]c(=S)n1-c1ccccc1F | inactive
CC(=O)c1c(C)[nH]c(C(=O)N2CCN(S(=O)(=O)c3ccc(F)c(F)c3)CC2)c1C | inactive
COC(=O)CNc1nc(Cl)nc(N2CCC(C)CC2)n1 | inactive
CC(=O)c1ccc(N2CCN(S(=O)(=O)c3c(C)[nH]c(=O)[nH]c3=O)CC2)cc1 | inactive
O=c1[nH]oc(O)c1-c1ncc(C(F)(F)F)cc1Cl | inactive
COC(=O)[C@@H](Cc1ccccc1)NC(=O)NCCc1ccccc1 | inactive
N#Cc1ccc(-c2ccc(Cl)cc2)nc1Oc1ccc(F)cc1 | inactive
COCCNC(=O)/C(C#N)=C/c1nc(N(C)C)n(-c2ccc(F)cc2)c1Cl | inactive
C=CCc1cc(S(=O)(=O)c2ccc(O)c(CC=C)c2)ccc1O | inactive
Cc1nn(C)c(C)c1S(=O)(=O)N1CCC(CO)(Cc2ccc(Cl)cc2)CC1 | inactive
O=C(c1ccc(Cl)cc1)n1cnc2ccccc21 | inactive
COC(=O)c1ccc(NC(=O)CSc2nnc(C3CC3)n2C)cc1 | inactive
CCCCn1c(N)c(N(CCOC)C(=O)c2cccc(OCc3ccccc3)c2)c(=O)[nH]c1=O | inactive
Cc1cccc(C)c1NC(=O)CSc1nc2c([nH]1)c(=O)n(C)c(=O)n2C | inactive
COc1ccc(-c2nnc(NC(=O)CS(=O)(=O)c3ccc(Cl)cc3)o2)c(OC)c1 | 13.4 (active)
COc1cc(/C=C2/SC(=S)N(Cc3ccccc3)C2=O)cc(OC)c1O | inactive
C#CC(C)(C)NC(=O)c1cnc(-c2ccccc2)nc1-c1ccccc1 | inactive
COc1ccc(-n2ncc3c2CC(C)(C)CC3NC(=O)CCc2c(C)noc2C)cc1 (stereo not given) | inactive

SMILES | B-score
O=[N+]([O-])c1ccccc1N/N=C1\CCc2ccccc21 | inactive
CCC(C)N1C(=O)S/C(=C/c2ccc(Sc3nc4ccccc4[nH]3)o2)C1=O (stereo not given) | inactive
CCc1ccc(C(=O)NNC(=O)C2CCN(c3ncnc4sc(C)c(C)c34)CC2)cc1 | inactive
CCOC(=O)/C=c1\s/c(=C\c2ccc(C#N)cc2)c(=O)n1CC(=O)Nc1cccc(C)c1C | inactive
CCOCCCN(C)C1CCN(C(=O)c2oc3ccccc3c2NC(=O)Cc2cccc([N+](=O)[O-])c2)CC1 | inactive
CCOC(=O)CC1C(=O)NCCN1c1nc2c(C)cccn2c(=O)c1/C=C1\SC(=S)N(C(C)CC)C1=O (stereo not given) | 26.7 (active)
CCN(CC(=O)NCc1ccc(Cl)cc1)C(=O)CSc1ccccc1 | inactive
COc1ccc(S(=O)(=O)NCC(=O)NC2CC2)cc1OC | inactive
CC(=O)c1cc2c(cc1NC(=O)CN1CCCCCC1)OCO2 | inactive
CCOC(=O)CSC1=N/C(=C/c2ccc(-n3cncn3)cc2)C(=O)N1C(C)=O | inactive
CN1C(C(=O)NCC2CC2)CC2Cn3c(nc4ccccc43)C21 (stereo not given) | inactive
Cc1ccc(CNC(=O)Cn2c(=O)c3sccc3n(Cc3cccc([N+](=O)[O-])c3)c2=O)cc1 | inactive
CCOC(=O)Cn1c(=O)oc2cc(S(=O)(=O)N(C)Cc3ccco3)ccc21 | inactive
Cc1ccc(S(=O)(=O)/N=C(\CN2CCOCC2)N2CCOCC2)cc1 | inactive
Cc1cccc(N2CCN(C(c3ccc(N(C)C)cc3)c3nnnn3C(C)(C)C)CC2)c1C (stereo not given) | inactive
COCC1CCN(C(=O)C2CCC(=O)N(Cc3cccc(C(F)(F)F)c3)C2)CC1 (stereo not given) | inactive
CCCCc1c(O)nc2n(c1=O)CCS2 | inactive
Cc1ccc(NC(=O)CN2C(=O)NC(C)(c3ccc(Cl)cc3)C2=O)c(Br)c1 (stereo not given) | inactive
CN(C)C(CNC(=O)c1ccc(S(=O)(=O)NCc2ccco2)cc1)c1ccccc1 (stereo not given) | inactive
Nc1ccc(Cl)c(S(=O)(=O)Nc2ccccc2Cl)c1 | inactive
CC1=C(N2CCN(c3ncccn3)CC2)CCC1=O | inactive
COc1c(O)ccc2c1CN1CCc3cc4c(cc3C1C2)OCO4 (stereo not given) | inactive
